Test results published in PubChem BioAssay AID1566 (Sanford-Burnham Center for Chemical Genomics, 2009).
The campaign covered roughly 290,000 compounds. About 1,800 (0.62%) were called active. Shown is part of a subset that was picked to be rich in actives. Values without a mark were called inactive. Rule as the data show it: active = inhibition above about 50%; inactive = the rest.

Experiment: inhibition of NOD2-driven NF-kB reporter – cell-based, luminescence, uHTS, HEK293 (AID 1566)
Details: HEK293 NOD2/NF-kB luciferase reporter, at 4 µM, stronger effect = higher value

Structure (SMILES)	inhibition
O=[N+]([O-])c1ccccc1CN1CC=C(c2ccc(F)cc2)CC1	-15.5%
COc1ccccc1/C=C1\C(=O)NC(=S)N(c2ccccc2)C1=O	11.6%
CCOc1ccc(-c2cc(C)[n+](CCO)c(-c3ccc(OCC)cc3)c2)cc1	0.3%
C=C(CC1CC(O)[C@]2(C)OC3CC4OC5C[C@]6(C)O[C@]7(C)CCC8OC9C[C@]%10(C)OC%11C(C)=CC(=O)OC%11CC%10OC9C[C@@H](C)C8OC7CC6O[C@]5(C)C/C=C\C4OC3CC2O1)C(=O)O (stereo partly specified)	12.8%
C[C@H]1O[C@@H](O[C@H]2[C@@H](O)C[C@H](O[C@H]3[C@@H](O)C[C@H](O[C@H]4CC[C@@]5(C)[C@H](CC[C@@H]6[C@@H]5CC[C@]5(C)[C@@H](C7=CC(=O)OC7)CC[C@]65O)C4)O[C@@H]3C)O[C@@H]2C)C[C@H](O)[C@@H]1O	73.9% (active)
O=c1c2ccccc2nc(/C=C/c2ccc(O)cc2)n1-c1ccccc1O	-2.5%
CCNC(=O)[C@H]1O[C@@H](n2cnc3c(N)ncnc32)[C@H](O)[C@@H]1O	-24.1%
CC(=O)OC1CC[C@]2(C#N)[C@H]3CC[C@]4(C)[C@H](C5C=CC(=O)O5)CCC4(O)C3CCC2(O)C1 (stereo partly specified)	75% (active)
COc1ccc(CNCCc2ccc(Cl)cc2Cl)cc1	-27.6%
CCc1ccc(OCC(=O)N2CCN(Cc3ccc4c(c3)OCO4)CC2)cc1	-4.3%
C=CCn1c(O)c(C(C)=NC2CC2)c(=O)[nH]c1=O	4.6%
CCOc1ccc(-c2cc(C)[n+](CCc3ccc(OC)c(OC)c3)c(-c3ccc(OCC)cc3)c2)cc1	58.6% (active)
Nc1cc2nc3ccccc3nc2cc1N	-1.6%
COc1ccc(CNCCc2c(C)[nH]c3ccc(OC(F)(F)F)cc23)c(OC)c1	57.8% (active)
CCOc1cccc(=NC2CCCCC2)c2c(C)n(C)c(C)c12	27%
CCOc1ccc(-c2cc(C)[n+](CCN3CCOCC3)c(-c3ccc(OCC)cc3)c2)cc1	21.6%
Cc1ccc(CN2CCN(CC(=O)N3CCC4(CC3)OCCO4)C2=O)cc1	-1.6%
C[n+]1c2ccccc2nc2ccc(NCCO)cc21	41.7%
C=C(C=O)C[C@@H]1C[C@H](O)C2OC3C[C@]4(C)OC5/C=C\CC6OC7C(CC=CCC6OC5CCCC4OC3CC2O1)OC1CC2OC3CC(=O)OC3C[C@@H](C)C[C@@]2(C)OC1C[C@@H]7C (stereo partly specified)	58.2% (active)
C=C(CO)CC1CC(O)[C@]2(C)OC3CC4OC5C[C@]6(C)O[C@]7(C)CCC8OC9C[C@]%10(C)OC%11C(C)=CC(=O)OC%11CC%10OC9C[C@@H](C)C8OC7CC6O[C@]5(C)C/C=C\C4OC3CC2O1 (stereo partly specified)	4.7%
CC(C(=O)c1ccc(Cl)cc1Cl)n1cncn1 (stereo unspecified)	-37.6%
FC(F)(F)c1cccc(C2NCc3ccccc3-n3cccc32)c1 (stereo unspecified)	9.8%
O=C(Cn1nc(Cc2cccnc2)c2ccccc2c1=O)N1CCC2(CC1)OCCO2	20.3%

Structure (SMILES)	inhibition
CCOc1ccc(-n2c(-c3cccs3)nc3ccccc3c2=O)cc1	21.3%
Cc1cccc(-n2c(O)c(C=NCCN3CCNCC3)c(=O)[nH]c2=S)c1	-4.3%
C[C@H]1O[C@@H](OC2CC[C@]3(C=O)[C@H]4CC[C@]5(C)[C@@H](C6=CC(=O)OC6)CC[C@]5(O)[C@@H]4CC[C@]3(O)C2)CC2OC(C)(C)OC21 (stereo partly specified)	73% (active)
C[C@@H]1CC[C@H]2[C@@H](C)C(=O)O[C@@H]3O[C@@]4(C)CC[C@@H]1[C@]32OO4	9%
O=C(c1cc(C(=O)NCc2ccccc2)c(=O)n(Cc2ccccc2)c1)c1cc(Br)ccc1O	2.5%
Cc1c(C(=O)Nc2ccccc2)cc(-c2ccccc2)n1CCCN1CCOCC1	8.6%
Cc1[nH]c2ccc(OC(F)(F)F)cc2c1CCNCc1ccc(Cl)cc1	2.1%
CCn1nc(-c2cccs2)nc2c(=O)n(C)c(=O)nc1-2	72.1% (active)
COc1ccc(-c2cc(=NCCCCCC(=O)O)c3cc(C)ccc3o2)cc1	-4.2%
CNc1ccc2nc3ccccc3[n+](C)c2c1	54.7% (active)
CC12CC[C@H]3[C@@H](CCC4(O)C[C@H](O)CCC34/C=N/NC(=O)c3ccccc3O)C1(O)CCC2C1=CC(=O)OC1 (stereo partly specified)	17.2%
CC(Cc1ccccc1)NC(=O)Cc1ccc([N+](=O)[O-])cc1 (stereo unspecified)	4.1%
CC1C(OC(=O)CCC(=O)NC(C)(C)CO)O[C@H]2OC3(C)CC[C@H]4[C@H](C)CCC1C24OO3 (stereo partly specified)	64.5% (active)
CCCC1COC(Cn2cncn2)(c2ccc(Cl)cc2Cl)O1 (stereo unspecified)	5.9%
COc1ccc(C2=NS(=O)(=O)N(C)C(C(=O)N3CCC4(CC3)OCCO4)=C2)cc1OC	8.1%
Cc1nc2ccc(Cl)cc2c(=O)n1-c1cccc(Cl)c1	-2.1%
Cc1ccc2cccc(OC(=O)N(C)c3ccccc3)c2n1	5.1%
Cc1nn(Cc2ccccc2Cl)c(C)c1C(=O)NC1CCCc2ccccc21 (stereo unspecified)	20.5%
Cc1ccc(N2C(=O)NC(=O)/C(=C\c3ccc([N+](=O)[O-])o3)C2=O)cc1	10.6%
CC(C)CCOP(N)(=O)Oc1ccccc1 (stereo unspecified)	-6.2%
COc1ccc2[nH]c(C)c(CCNCc3cc(OC)c(OC)c(OC)c3)c2c1	6.9%
O=c1[nH]c(=O)n(CCC2=CCCCC2)c(O)c1/C=N/Nc1cccc2ccccc12	33.9%
C=CCn1c(O)c(/C(C)=N/NC(=S)Nc2ccccc2)c(=O)[nH]c1=O	10.8%
